# Rows were chosen to be rich in hits. Some 0.63% of all compounds tested hit in one or more screens of this group.
# PTPN22 act: LYP phosphatase activators, primary screen, biochemical, DiFMUP fluorescence, 2 µM; Tyrosine-protein phosphatase non-receptor type 22 (Homo sapiens), Q9Y2R2; recombinant LYP; 0 = plate median, 100 = signal doubled; activation, % at 2 µM; 96,000 compounds, 0.11% hits; AID 697, 2007;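 active means activation at 2 µM above a set limit, the mean plus 5 SD, cut at about 37% in these data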
# FXIa inh mix: FXIa protease inhibitors in compound pools, primary screen, biochemical, 10-compound mixtures | AID 680, 2007 | inhibition, % at 5 µM | purified FXIa, fluorogenic substrate, pooled mixtures | 62,000 compounds, 0.19% hits | Coagulation factor XI (Homo sapiens), P03951;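 further: each value is inhibition by a whole ten-compound pool holding the compound; 0% = enzyme with no mixture and 100% = wells lacking enzyme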
# FXIIa mix inh: human factor XIIa inhibitors, primary screen, biochemical, pooled compound mixtures, fluorogenic substrate | purified FXIIa | inhibition, % at 5 µM | 62,000 compounds, 0.2% hits;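 further: 0% = enzyme without compound and 100% = no enzyme blank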
# Cdc25B block: inhibitors of Cdc25B phosphatase catalytic domain, primary screen, biochemical, OMFP fluorescence. M-phase inducer phosphatase 2 (Homo sapiens), P30305. recombinant Cdc25B, OMFP fluorescence Ex485/Em525. inhibition, %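 (compounds tested at 10 µM final in the well)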. 65,000 compounds, 0.1% hits. AID 368, 2006; in the data active means inhibition above about 50%
# LYP inh 2: PTPN22 phosphatase inhibitors, primary screen, biochemical, DiFMUP fluorescence, 2 µM. AID 640, 2007. recombinant LYP catalytic domain. inhibition, % at 2 µM. Tyrosine-protein phosphatase non-receptor type 22 (Homo sapiens), Q9Y2R2. 96,000 compounds, 0.21% hits;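 active means inhibition at 2 µM at or above a set limit, the screen mean plus 3 SD, cut at about 24% in these data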;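 further: 0% = DMSO with enzyme and 100% = enzyme fully blocked by orthovanadate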
# MKP-1 inh: MKP-1 phosphatase inhibitors, primary screen, biochemical, in vitro; 65,000 compounds, 0.15% hits; Dual specificity protein phosphatase 1 (Homo sapiens), P28562; inhibition, %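 (compounds tested at a single concentration somewhere between 10 and 100 µM)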; recombinant MKP-1, OMFP hydrolysis fluorescence;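 active means inhibition above about 50%, limit read from the data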;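 further: 0% = DMSO max control wells and 100% = wells with enzyme stopped by NaOH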
# Target sequence (P28562 whole entry, looked up): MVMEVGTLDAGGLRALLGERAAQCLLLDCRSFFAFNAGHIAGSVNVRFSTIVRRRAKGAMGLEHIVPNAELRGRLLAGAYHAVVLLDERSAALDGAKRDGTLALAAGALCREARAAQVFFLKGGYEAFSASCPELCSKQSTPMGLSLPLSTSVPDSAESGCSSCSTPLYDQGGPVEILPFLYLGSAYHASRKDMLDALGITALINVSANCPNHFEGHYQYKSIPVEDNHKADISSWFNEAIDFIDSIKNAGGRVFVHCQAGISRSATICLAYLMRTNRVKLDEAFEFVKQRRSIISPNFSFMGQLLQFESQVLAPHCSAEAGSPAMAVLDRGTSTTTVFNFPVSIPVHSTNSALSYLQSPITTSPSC
# The depositor's hits bear a star; . = not tested or not shown. Unless noted, no stated cut-off is given here; in the data, active means inhibition above about 20% (passing the limit was not always enough); inactive means the rest.
SMILES,PTPN22 act,FXIa inh mix,FXIIa mix inh,Cdc25B block,LYP inh 2,MKP-1 inh
COc1ccc(C2C(C#N)=C(N)N(c3sc4c(c3C#N)CCCC4)C3=C2C(=O)CC(C)(C)C3)cc1OC (stereo unspecified),-26.6,.,.,.,26.5*,.
Cc1cc2c(cc1C)N(C(=O)CSC1=NCCS1)C(C)(C)c1ssc(=S)c1-2,-23.4,.,.,.,27.3*,.
O=C(NC1CC2CCCC(C1)N2C(=O)Nc1ccccc1)c1ccncc1 (stereo unspecified),-5.4,-1.6,-15.9,-4.4,7.7,-13.3
CCC(=O)Nc1ccc(NC(=O)CSc2nnc(C(C)C)n2C)cc1,2.6,1.7,-2.3,-2.2,-5.0,-14.5
CS(=O)(=O)N(CC(=O)N1CCN(c2ccccc2)CC1)c1ccc(Cl)c(C(F)(F)F)c1,-2.1,.,.,.,4.6,.
CCSCCOC(=O)C1=C(C)NC2=C(C(=O)CCC2)C1c1coc2ccccc2c1=O (stereo unspecified),4.4,8.6,-0.1,-4.1,-6.2,50.1*
CCc1ccc(C(C)NC(=O)Cn2cnc3c(=O)n(C)c(=O)n(C)c32)cc1 (stereo unspecified),8.0,.,.,.,-13.7,.
COc1ccccc1OCc1nnc(SCC(=O)NCc2ccco2)n1Cc1ccco1,-26.4,3.9,-24.0,0.9,26.4*,32.2
COc1ccc(S(=O)(=O)N2CCC(NC(=O)Nc3ccc(C)cc3)CC2)cc1,4.1,4.2,22.2*,7.9,-4.2,-24.9
O=C(Nc1ccc2nc(-c3cccs3)[nH]c2c1)c1cccs1,2.0,-1.8,5.1,-3.7,-3.4,-3.6
COc1ccccc1N1C(=O)C2CC(C)=C(C)CC2C1=O (stereo unspecified),2.6,2.2,10.0,-8.3,-5.5,2.4
COc1c(N2CCN(C(=S)NCc3ccccc3)C(C)C2)c(F)cc2c(=O)c(C(=O)O)cn(C3CC3)c12 (stereo unspecified),-34.0,.,.,.,35.1*,.
CCOC(=O)Cc1csc(NC(=S)NC(=O)c2ccc(Cl)cc2)n1,-23.3,.,.,.,25.5*,.
CCOC(=O)c1cn2c3c(c(F)c(F)c(F)c3c1=O)SC(N1CCCC1)=N2,.,9.7,12.3,-3.6,.,2.0
COc1ccc(CN(Cc2cccnc2)C(=S)NCCc2ccccc2)cc1OC,-7.2,.,.,.,10.7,.
C=CCNC(=O)NS(=O)(=O)c1ccc(C)cc1,4.6,22.3*,1.5,2.4,-6.0,23.5
Nc1nnc(SCC(=O)Nc2ccc(S(=O)(=O)N3CCOCC3)cc2)s1,-26.7,.,.,.,25.7*,.
CCOC(=O)c1ccc(NC(=O)C(CC)(CC)C(=O)OCC)cc1,.,1.0,50.1*,6.1,.,-7.2
O=C(c1cccs1)c1ccc(-c2cccs2)s1,-0.9,-14.4,4.2,10.7,0.7,9.0
O=C1C2C(C(=O)N1CCc1ccccc1)C1C=CC2C12CC2 (stereo unspecified),-44.4,.,.,.,45.0*,.
COC(=O)c1cc(Br)c(=O)n(-c2ccc(C(C)=O)cc2)c1,.,1.5,21.3*,-3.0,.,-23.1
CC(=O)Nc1nonc1NC(=O)c1ccc(C(C)(C)C)cc1,-58.6,.,.,.,58.5*,.
Cc1nn(-c2ccccc2)c2sc(C(=O)O)cc12,.,9.2,26.2,102.0*,.,15.8
Cn1c(=O)c2cc(S(=O)(=O)NCCC(=O)NCCC3=CCCCC3)ccc2n(C)c1=O,-1.6,5.1,-24.8,-4.4,0.9,57.2*
COC(=O)c1ccc(C(=O)Nc2ccc(N)cc2N)cc1,.,23.0*,4.7,-13.9,.,-0.8
COc1ccccc1NC(=O)c1ccc(N)cc1,1.5,18.0,-16.2,-8.1,-4.2,4.0
CN(C)c1ccc(CNC23CC4CC(CC(C4)C2)C3)cc1,7.4,.,.,.,-3.6,.
CCC(C)NS(=O)(=O)c1ccc(NS(=O)(=O)c2ccc(F)cc2)cc1 (stereo unspecified),-10.7,.,.,.,13.6,.
